Results: PubChem BioAssay (NCI)
This is part of a sample that, as a whole, favours compounds with a hit. Of some 79,000 tested, about 15% had one in any assay. A number with no mark means an inactive call. Active and inactive are the calls of the source. No stated cut-off is given here; in the data, active means growth inhibition above about 70%; inactive means the rest.

Assay: NCI Yeast Anticancer Drug Screen. Data for the bub3 strain (AID 167)
Details: S. cerevisiae bub3 mutant strain, at 50.0 µM, hits give high values
Method in brief: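 Mutant yeast screening strain plus compound; vehicle-treated cultures serve as the 0% inhibition reference.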

Compound | growth inhibition
COc1ccc(N=Cc2cc(Br)cc(Br)c2O)cc1.COc1ccc(N=Cc2cc(Br)cc(Br)c2O)cc1.[Co] | 62.6%
O=C(/C=C/C(=O)N1CCCC1)N1CCCC1 | 2.55%
O=S(c1ccccc1)c1c(Cl)c(Cl)nc(Cl)c1Cl (stereo not drawn) | 99.5% (active)
CSc1nc(N)c2cnn(C3OC(CO)C(O)C3O)c2n1 (stereo not drawn) | 12%
COc1cccc(C=O)c1O | -9.35%
Cn1c(=O)c2c(ncn2CCCCOc2ccc3c(c2)[n+]([O-])nc(N)[n+]3[O-])n(C)c1=O | 56.5%
Cn1ncc2c(Nc3cccc(Cl)c3)nc(Nc3cccc(Cl)c3)nc21 | 94.2% (active)
Cc1cc(C)n2nc(N)c(C#N)c2c1C#N | 47.7%
COc1ccc(C2c3cc4c(cc3OC(O)C2C)OCO4)cc1 (stereo not drawn) | 97% (active)
Nc1ccccc1[S][Sn]([c]1ccccc1)([c]1ccccc1)[c]1ccccc1 | 98.3% (active)
Cn1c(Sc2ccc(-c3cccnc3)n2C)ccc1-c1cccnc1 | 97.8% (active)
Nc1nnc(-c2cc(=O)c3cc(Cl)ccc3o2)s1 | 22.4%
COc1ccc(CNc2nc3cc(C(F)(F)F)ccc3nc2C)cc1OC | 89.7% (active)
CC(=O)OCC1CC2OC2CC1C (stereo not drawn) | 75% (active)
CCCCN(CCCC)CC(O)c1cc(-c2ccc(Cl)cc2)nc2cc(C)ccc12 (stereo not drawn) | 98.9% (active)
NC(=S)n1nc(-c2ccccc2)c(N=Nc2ccccc2Cl)c1-c1ccccc1 | 93.7% (active)
CCCCCCCCCCCCN(CCO)CCO | 60.6%
CC(C)CCSc1ncnc2nc[nH]c12 | 73.5% (active)
O=C(c1ccccc1)c1cccc2ccccc12 | 49.7%
O=C1C(c2c[nH]c3ccccc23)=Nc2ccc(Br)cc21 | 90% (active)

Compound | growth inhibition
COc1cccc(CCCNC(=O)Cc2ccccc2CO)c1 | -12.2%
C/C(=N\NC(=S)N1CCN(C2CCCCC2)CC1)c1ccccn1 | 96.6% (active)
CN(C)CCOC(=O)C1(CCC2CCCCC2)CCCCC1 | 85% (active)
O=c1c(Cl)cc2nc3ccccc3sc-2c1Cl | 80.5% (active)
COc1ccc2nc(NC(=O)Nc3c(Cl)cccc3Cl)sc2c1 | 98.7% (active)
Cc1c[nH]c2nc(C)n(-c3ccccc3)c(=N)c12 | -6.85%
O=C(C1=NNC(c2ccccc2)C1C(=O)c1ccccc1)c1ccccc1 (stereo not drawn) | 75% (active)
CCOC(=O)N1CCN(C=S)CC1 | 24%
COC(=O)N(C[C@@H]1C=CCCC1)c1ccccc1I | 91% (active)
N=c1ccc2c(c1)[nH]c1c3ccccc3[nH]c3cccc2c31 | 88.3% (active)
CC1(C)[C@H]2CC[C@]1(C)[C@H](OC(=O)NNC(=O)O[C@@H]1C[C@@H]3CC[C@@]1(C)C3(C)C)C2 | 67.2%
N#CC1(C#N)C(C#N)(C#N)C12CCCCCC2 | 99% (active)
CCOP(=O)(OCC)OC1c2[nH]ccc2-c2cc(C(=O)OC)[nH]c2C1OC (stereo not drawn) | 21.5%
O=[N+]([O-])/C(=C\c1cccs1)c1ccccc1 | 99.5% (active)
Cc1ccccc1NC(=O)C(=O)C(C#N)c1c(Cl)cccc1Cl (stereo not drawn) | 14.7%
O=C1c2c(F)c(F)c(F)c(F)c2SC2=NCCN12 | 83.2% (active)
CCCC(C)OC(=O)Nc1cccc(Cl)c1 (stereo not drawn) | 97.5% (active)
Nc1nc(SCc2ccccc2)c2ncn(CCCl)c2n1 | -2.15%
CCCCOC(=O)c1nc(N(CC2CCCCC2)C(=O)NC)sc1NC(=O)NC | -1.65%

Assay: NCI Yeast Anticancer Drug Screen. Data for the mlh1 rad18 strain (AID 175)
Details: S. cerevisiae mlh1 rad18 strain growth inhibition; at 5.0 µM (retest, dose inferred, filed as 0.5); hits give high values
Method in brief: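 Compound-treated yeast growth, normalised to vehicle controls. Strain bears defined DNA repair mutations.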

Compound | growth inhibition
COc1ccc(N=Cc2cc(Br)cc(Br)c2O)cc1.COc1ccc(N=Cc2cc(Br)cc(Br)c2O)cc1.[Co] | 97% (active)
O=C(/C=C/C(=O)N1CCCC1)N1CCCC1 | -2%
O=S(c1ccccc1)c1c(Cl)c(Cl)nc(Cl)c1Cl (stereo not drawn) | 99% (active)
CSc1nc(N)c2cnn(C3OC(CO)C(O)C3O)c2n1 (stereo not drawn) | -20%
COc1cccc(C=O)c1O | 1%
Cn1c(=O)c2c(ncn2CCCCOc2ccc3c(c2)[n+]([O-])nc(N)[n+]3[O-])n(C)c1=O | 32%
Cn1ncc2c(Nc3cccc(Cl)c3)nc(Nc3cccc(Cl)c3)nc21 | 32%
Cc1cc(C)n2nc(N)c(C#N)c2c1C#N | -1%
COc1ccc(C2c3cc4c(cc3OC(O)C2C)OCO4)cc1 (stereo not drawn) | -1%
Nc1ccccc1[S][Sn]([c]1ccccc1)([c]1ccccc1)[c]1ccccc1 | 99% (active)
Cn1c(Sc2ccc(-c3cccnc3)n2C)ccc1-c1cccnc1 | -5%
Nc1nnc(-c2cc(=O)c3cc(Cl)ccc3o2)s1 | -1%
COc1ccc(CNc2nc3cc(C(F)(F)F)ccc3nc2C)cc1OC | -19%
CC(=O)OCC1CC2OC2CC1C (stereo not drawn) | -12%
CCCCN(CCCC)CC(O)c1cc(-c2ccc(Cl)cc2)nc2cc(C)ccc12 (stereo not drawn) | 33%
NC(=S)n1nc(-c2ccccc2)c(N=Nc2ccccc2Cl)c1-c1ccccc1 | 2%
CCCCCCCCCCCCN(CCO)CCO | 41%
CC(C)CCSc1ncnc2nc[nH]c12 | -1%
O=C(c1ccccc1)c1cccc2ccccc12 | -1%
O=C1C(c2c[nH]c3ccccc23)=Nc2ccc(Br)cc21 | 24%

Compound | growth inhibition
COc1cccc(CCCNC(=O)Cc2ccccc2CO)c1 | 13%
C/C(=N\NC(=S)N1CCN(C2CCCCC2)CC1)c1ccccn1 | 15%
CN(C)CCOC(=O)C1(CCC2CCCCC2)CCCCC1 | -2%
O=c1c(Cl)cc2nc3ccccc3sc-2c1Cl | 55%
COc1ccc2nc(NC(=O)Nc3c(Cl)cccc3Cl)sc2c1 | 30%
Cc1c[nH]c2nc(C)n(-c3ccccc3)c(=N)c12 | -2%
O=C(C1=NNC(c2ccccc2)C1C(=O)c1ccccc1)c1ccccc1 (stereo not drawn) | 4%
CCOC(=O)N1CCN(C=S)CC1 | -5%
COC(=O)N(C[C@@H]1C=CCCC1)c1ccccc1I | 41%
N=c1ccc2c(c1)[nH]c1c3ccccc3[nH]c3cccc2c31 | 33%
CC1(C)[C@H]2CC[C@]1(C)[C@H](OC(=O)NNC(=O)O[C@@H]1C[C@@H]3CC[C@@]1(C)C3(C)C)C2 | 38%
N#CC1(C#N)C(C#N)(C#N)C12CCCCCC2 | 52%
CCOP(=O)(OCC)OC1c2[nH]ccc2-c2cc(C(=O)OC)[nH]c2C1OC (stereo not drawn) | -5%
O=[N+]([O-])/C(=C\c1cccs1)c1ccccc1 | 96% (active)
Cc1ccccc1NC(=O)C(=O)C(C#N)c1c(Cl)cccc1Cl (stereo not drawn) | 2%
O=C1c2c(F)c(F)c(F)c(F)c2SC2=NCCN12 | 11%
CCCC(C)OC(=O)Nc1cccc(Cl)c1 (stereo not drawn) | -20%
Nc1nc(SCc2ccccc2)c2ncn(CCCl)c2n1 | -2%
CCCCOC(=O)c1nc(N(CC2CCCCC2)C(=O)NC)sc1NC(=O)NC | 5%
